Source: PubChem BioAssay (EPA / NIEHS)
Where “and” joins values, the source holds several entries; their conditions need not be identical. Equal values may be shown once. A structure can be active in one record and inactive in another. Calls of active or inactive are those of the source. The calls were made as follows: active = hit-call score of the fitted dose curve at least 0.9, where 1 is the maximum; inactive = score below 0.9.

Experiment: ATG_CRE_CIS: Attagene CIS-FACTORIAL HepG2 Assay for human cAMP Responsive Element (CRE) binding protein 3 (AID 2282926)
Details: HepG2 CRE cis-reporter, Attagene multiplexed mRNA; actives raise or lower the signal
Description: ATG_CIS is a cell-based, multiplexed-readout assay that uses HepG2, a human liver cell line, with measurements taken at 24 hours after chemical dosing in a 24-well plate.ATG_CRE_CIS is one of 52 assay component(s) measured or calculated from the ATG_CIS assay. It is designed to make measurements of mRNA induction, a form of inducible reporter, as detected with fluorescence intensity signals by Reverse transcription polymerase chain reaction (RT-PCR) and Capillary electrophoresis technology.Data from the assay component ATG_CRE_CIS was analyzed into 1 assay endpoint. This assay endpoint, ATG_CRE_CIS, was analyzed with bidirectional fitting relative to DMSO as the negative control and baseline of activity. Using a type of inducible reporter, measures of mRNA for gain or loss-of-signal activity can be used to understand the reporter gene at the transcription factor-level as they relate to the gene CREB3. Furthermore, this assay endpoint can be referred to as a primary readout, because this assay has produced multiple assay endpoints where this one serves a reporter gene function. To generalize the intended target to other relatable targets, this assay endpoint is annotated to the dna binding intended target family, where the subfamily is basic leucine zipper.
Human liver HepG2 cells are transiently transfected with multiple reporter transcription units (MRTUs) in 6-well plates using FuGene 6 reagent (Roche; 3 ml FuGene/1 mg DNA). The MRTU constructs are regulated by a cis-regulating element (promoter). […] A major difference between the CIS and TRANS system is that in CIS activities of endogenous TFs are measured, whereas the TRANS assay evaluates changes in activities of exogenous, chimeric NR-Gal4 proteins. […] At the end of 24 hour incubation, total RNA was isolated using TriZol reagent (Invitrogen). The isolated RNA is then reverse-transcribed using oligo(dT) primer and Mo-MLV reverse transcriptase (Invitrogen) with DNAse I (Ambion) treatment for 30 min. The one-tenth of the produced cDNA was amplified by PCR using Taq DNA polymerase (Invitrogen) and two reporter sequence-specific primers. The PCR products were fluorescently labeled by primer extension with 6-arboxyfluorescein (6-FAM) 5'-labeled reporter sequence-specific primer (2 min at 95 C, 20 s at 68 C and 10 min at 72 C) and these products were digested with 5U of HpaI (New England Biolabs) for 2h at 37 C. The fragments were purified using Qiaquick PCR columns (Qiagen), analyzed on an ABI 3130xL genetic analyzer (Applied Biosystems) with peak positions identified by using a set of X-rhodamine (ROX)-labeled MapMarker1000 molecular weight standards (BioVentures). The raw capillary electrophoresis data was processed using Attagraph software (Attagene).

Row | Structure (SMILES) | outcome | AC50
1 | Cc1ccc(N)cc1Cl | inactive | 
2 | CCCCCCCCSC(=O)Oc1cc(Cl)nnc1-c1ccccc1 | inactive | 
3 | CC(=O)[O][Hg][c]1ccccc1 |  | 2.79 µM (active)
4 | CC12CC1(C)C(=O)N(c1cc(Cl)cc(Cl)c1)C2=O (stereo not given) | inactive | 
5 | COC[C@H](C)N(C(=O)CCl)c1c(C)csc1C | inactive | 
6 | Nc1ccc(Cl)cc1C(=O)c1ccccc1 | inactive | 
7 | CCC(=O)C(CC(C)N(C)C)(c1ccccc1)c1ccccc1 (stereo not given) | inactive | 
8 | C=CCc1ccc(OC)cc1 | inactive | 
9 | CCCCCCCCC(=O)NCc1ccc(O)c(OC)c1 | inactive | 
10 | CC(=[OH+])/C=C(/C)[O-].CC(=[OH+])/C=C(/C)[O-].CC(=[OH+])/C=C(/C)[O-].[Al] | inactive | 
11 | CNC(=O)O/N=C/C(C)(C)S(C)=O (stereo not given) | inactive | 
12 | O=C(O)Cc1ccccc1 | inactive | 
13 | O=c1[nH]c(=O)[nH]c(=O)[nH]1 | inactive | 
14 | C[C@]12CC[C@H](O)CC1=CC[C@@H]1[C@@H]2CC[C@]2(C)C(=O)CC[C@@H]12 | inactive | 
15 | O=C(O)C(F)(F)C(F)(F)C(F)(F)C(F)(F)C(F)(F)C(F)(F)C(F)(F)C(F)(F)C(F)(F)C(F)(F)F | inactive | 
16 | O=C(Nc1ccc2[nH]ccc2c1)c1cc2cc(F)ccc2n1Cc1cccc(F)c1 | inactive | 
17 | CC(C)C1CCC(Cc2ccc(Cl)cc2)C1(O)Cn1cncn1 (stereo not given) | inactive | 
18 | C[C@H]1O[C@@H](O[C@H]2[C@@H](O)C[C@H](O[C@H]3[C@@H](O)C[C@H](O[C@H]4CC[C@@]5(C)[C@H](CC[C@@H]6[C@@H]5CC[C@]5(C)[C@@H](C7=CC(=O)OC7)CC[C@]65O)C4)O[C@@H]3C)O[C@@H]2C)C[C@H](O)[C@@H]1O | inactive | 
19 | CCOC(=O)/C=C(C)/C=C/C[C@@H](C)CCCC(C)C |  | 23.5 µM (active)
20 | NC(=S)Nc1ccccc1 | inactive | 

Row | Structure (SMILES) | outcome | AC50
21 | O=C1CCCN1 | inactive | 
22 | COc1cc(OC)nc(NC(=O)NS(=O)(=O)c2ncccc2C(=O)N(C)C)n1 | inactive | 
23 | COP(=S)(OC)Oc1ccc(S(=O)(=O)N(C)C)cc1 | inactive | 
24 | C(=NC1CCCCC1)=NC1CCCCC1 | inactive | 
25 | CCC(C)c1cccc(C(C)CC)c1O (stereo not given) | inactive | 
26 | C[C@@H]1C[C@@H]([C@H](O)CC2CC(=O)NC(=O)C2)C(=O)[C@@H](C)C1 | inactive | 11.1 µM (active)
27 | Cc1ccccc1N | inactive | 
28 | CCN(CC)C(=O)Cl | inactive | 
29 | [O-][Cl+2]([O-])O | inactive | 
30 | ClCc1ccccn1 |  | 67.5 µM (active)
31 | COC(=O)c1sccc1S(=O)(=O)NC(=O)Nc1nc(C)nc(OC)n1 | inactive | 
32 | BrCCBr | inactive | 
33 | ClCCBr | inactive | 
34 | COc1cc(-c2ccc(N)c(OC)c2)ccc1N |  | 31 µM (active) and 29.3 µM (active)
35 | CC1CN1P(=O)(N1CC1C)N1CC1C (stereo not given) | inactive | 
36 | COP(=O)(OC)OC | inactive | 
37 | C=CC#N | inactive | 
38 | ClC(Cl)=C(Cl)C(Cl)=C(Cl)Cl |  | 180 µM (active)
39 | Cl/C=C/Cl | inactive | 
